# Experimental data taken from PubChem BioAssay AID504332 (National Center for Advancing Translational Sciences (NCATS), 2011).
# The campaign covered roughly 350,000 compounds. About 31,000 (8.9%) were called active. Not shown: some 15% with an inconclusive outcome. Shown is part of a subset that was picked to be rich in actives. Entries that show only a call come without a potency. A number with no mark means an inactive call. The call rests on the fitted dose curve; in most records, active means well fitted inhibition curve with a large enough effect; inconclusive means small, poorly fitted or top-dose-only effect; inactive means no such curve, though single readings can be large or run the other way.
# Molecular target: Histone-lysine N-methyltransferase EHMT2 (Homo sapiens) (UniProt Q96KQ7)
# Assay: qHTS Assay for Inhibitors of Histone Lysine Methyltransferase G9a; further: nearly all actives have a fitted effect of over 75% in size
# Conditions: G9a H3K9 monomethylation, AlphaScreen, 2 h; series mostly up to 59 µM
# Method in brief: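 G9a (20 nM) was preincubated 15 min with compound, then reacted 2 h at room temperature with 500 nM biotin-H3K9 peptide and 20 µM SAM. Monomethyl-H3K9 detected by AlphaScreen using anti-H3K9me1 antibody.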
# Potency means the concentration at half of the fitted maximal effect.
# Sequence of Histone-lysine N-methyltransferase EHMT2 (Homo sapiens) (Q96KQ7 913-1193 limits assumed): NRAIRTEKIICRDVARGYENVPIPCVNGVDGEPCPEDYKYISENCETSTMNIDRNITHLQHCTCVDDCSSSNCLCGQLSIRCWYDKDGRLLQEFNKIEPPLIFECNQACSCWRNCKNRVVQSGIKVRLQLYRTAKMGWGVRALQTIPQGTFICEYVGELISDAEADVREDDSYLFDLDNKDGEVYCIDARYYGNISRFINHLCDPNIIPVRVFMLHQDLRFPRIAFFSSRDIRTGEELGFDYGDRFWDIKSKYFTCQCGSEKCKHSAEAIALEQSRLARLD
SMILES,Potency,"activity, negative = inhibition"
CCc1ccc(C(=O)NN=C2CCCCCC2)s1,–,1.85% [at 102 µM]
CCCC(=O)N(CCc1ccccc1)Cc1nc2ccccc2c(=O)[nH]1,inactive,–
COC(=O)c1ccc(COC(=O)CNC(=O)c2cccc(OC)c2)o1,inactive,–
Cc1oc2ccc(O)c(CN3CCC(C)CC3)c2c1C(=O)Nc1ccccc1,inactive,–
c1n[nH]c(NCc2ccc3c(c2)OCO3)n1,inactive,–
CC(=O)c1ccc(NC(=O)c2nc(-c3ccc(C)cc3)n3c2CCCCC3)cc1,inactive,–
Cc1cccc(CNC(=O)c2cnc3sc(N4CCCCC4)nn3c2=O)c1,inactive,–
Cc1cccc(C)c1NC(=O)N1CC(C)OC(C)C1 (centres undefined),inactive,–
O=C(C1CCN(C2CCN(Cc3cccc4c3OCO4)CC2)CC1)N1CCOCC1,inactive,–
O=C(Nc1ccc(NC(=O)c2ccc3c(c2)OCO3)cc1)c1cccc(Cl)c1,–,0.511% [at 12.7 µM]
COc1ccc(NC(=O)CCCC(=O)c2ccccc2)cc1,inactive,–
CCOc1ccc(CNCc2c(C(=O)O)c(C)n(Cc3cccc(OC)c3)c2C)cc1OC,inactive,–
COc1ccc(C(=O)C2CCCN(Cc3ccc4nonc4c3)C2)c(C)c1 (centres undefined),inactive,–
COc1ccc2cc(S(=O)(=O)Nc3ccccn3)ccc2c1,inactive,–
COc1ccc(C(=O)CCc2ccccc2O)c(OC)c1,–,13.6% [at 102 µM]
Cc1cccc(NC(=O)CSc2nnc(NC(=O)CN3CCOCC3)s2)c1,7.08 µM (active),–
CCCCc1nn2c(=O)cc(COC(=O)c3ccc(NC(=O)c4ccccc4C)cc3)nc2s1,inactive,–
COc1cccc(NC(=O)CN(C)C(=O)c2cc(C3CC3)nn2-c2ccccc2)c1,–,1.72% [at 2.33 µM]
O=C(CCCN1CCc2[nH]c3ccc(F)cc3c2C1)c1ccc(F)cc1,50.1 µM (active),–
O=C(CN1CCN(Cc2ccccc2)CC1)NC(c1ccccc1)c1ccccc1,inactive,–
CN(C(=O)c1ccccn1)c1nnc(-c2ccccn2)s1,70.8 µM (active),–

SMILES,Potency,"activity, negative = inhibition"
CCS(=O)(=O)Nc1cc(C(=O)OC)ccc1C(=O)OC,2.82 µM (active),–
CCc1ccc(NC(=O)c2cc(S(=O)(=O)N3CCCC(C)C3)cn2C)cc1 (centres undefined),inactive,–
Cc1c(CN2CCCCC2)c(O)n(CCO)c(=O)c1C#N,50.1 µM (active),–
Cn1c(SCC(=O)c2ccc(F)cc2)nnc1-c1ccccn1,inactive,–
CCOC(=O)c1cc2c(=O)n3ccccc3nc2n(CCCOC)c1=NC(=O)C(C)Oc1ccccc1 (centres undefined),inactive,–
Cc1cccc2cc(CN(Cc3cccs3)C(=S)NCc3ccco3)c(=O)[nH]c12,inactive,–
O=C1N/C(=C/c2cccn2-c2ccccc2)C(=O)N1c1cccc(Cl)c1,1 µM (active),–
Cc1cc2nc3n(c2cc1C)CC1CC(C(=O)NCCC(C)C)N(C)C31 (centres undefined),–,5.1% [at 12.7 µM]
Cc1cccc(C(=O)OCC(=O)Nc2ccc(F)cc2)c1,inactive,–
CSCCC1NC2(C(=O)Nc3ccc(Cl)cc32)[C@@H]2C(=O)N(C3CCCC3)C(=O)[C@H]12 (some centres undefined),50.1 µM (active),–
Cc1ccc(Nc2nc(N)nc(CN3CCN(Cc4ccccc4)CC3)n2)cc1Cl,50.1 µM (active),–
CCCCN(C)C(=O)C1CCN(Cc2ccccn2)CC1,5.62 µM (active),–
COc1ccc(/C=C/C(=O)c2ccc(OC)cc2O)cc1,inactive,–
Cc1ccc(NC(=O)C2CC2c2ccccc2)cc1 (centres undefined),–,18.3% [at 2.33 µM]
Cc1cc(C)c(C)c(S(=O)(=O)N2CCN(C(=O)c3ccc4c(=O)n5c(nc4c3)CCC5)CC2)c1C,–,-30.4% [at 0.501 µM]
Nc1nc(SCC(=O)Nc2ccc(Cl)cc2C(F)(F)F)n[nH]1,inactive,–
O=C(Nc1ccccc1)O/N=C1\CCCCC1c1ccc([N+](=O)[O-])cc1[N+](=O)[O-] (centres undefined),inactive,–
COc1cccc(C2CC(c3cccs3)=NN2C(=O)CSC2=NCCS2)c1OC (centres undefined),–,-1.42% [at 102 µM]
CNc1nnc(-c2ccco2)s1,inactive,–
CN(C)CCNC(=O)c1[nH]nc2c1CCc1ccccc1-2,44.7 µM (active),–
O=C(NCc1ccccc1Cl)C1CCC(CNc2c(N3CCCCC3)c(=O)c2=O)CC1 (centres undefined),inactive,–

SMILES,Potency,"activity, negative = inhibition"
CCCC1=Nc2cc(C(=O)NCCN3CCCC3)ccc2Sc2ccccc21,79.4 µM (active),–
CC(C)N(C(=O)c1ccc(-c2ccccc2F)cc1)C(C)C,inactive,–
Cc1ccc(Cn2c(C)c3cnn(CC(=O)NCc4ccccc4)c(=O)c3c2C)cc1,inactive,–
COC(=O)c1sc(NC(=O)COC(=O)C2CCC2)c(C(=O)OC)c1C,inactive,–
CSc1nnc(-c2ccncc2)n1CCCN1CCCC1=O,50.1 µM (active),–
CCN(Cc1ccccc1)C(=O)Cc1ccc(OC)c(S(=O)(=O)N2CCOCC2)c1,inactive,–
Cc1cccc(NC(=O)C2CCN(S(=O)(=O)c3c(C)noc3/C=C/c3ccco3)CC2)c1,inactive,–
CCOC(=O)c1c(C)[nH]c(C(=O)OCC(=O)c2ccc(OC)cc2OC)c1C,–,4.02% [at 0.501 µM]
C=CCNC(=S)NNC(=O)COc1c(Cl)cc(Cl)cc1Cl,8.91 µM (active),–
O=C(CN1C(=O)c2cccc3cccc(c23)C1=O)N1CCCCC1,inactive,–
CCc1nc2onc(C)c2c(=O)n1CC(=O)O,inactive,–
O=C(C1=C(O)C(=O)N(Cc2ccccc2)C1c1ccco1)c1ccco1 (centres undefined),–,0.744% [at 12.7 µM]
O=C(CNc1cccc(S(=O)(=O)N2CCCCC2)c1)Nc1ccccc1F,–,14.7% [at 12.7 µM]
CCCCCn1c(=O)[nH]c2cc(C(=O)Nc3cc(C)cc(C)c3)ccc2c1=O,inactive,–
CC(C)C(=O)Nc1c2c(nn1-c1ccccc1)CSC2,–,24.7% [at 102 µM]
CCC(C)N(C(=O)CSc1nnnn1-c1ccccc1OC)C1CCS(=O)(=O)C1 (centres undefined),inactive,–
COc1ccc(NC(=O)Cn2c(=O)n(CCC(C)C)c(=O)c3cccnc32)cc1Cl,inactive,–
COC(=O)CC1Oc2ccccc2-n2cc(-c3ccccc3)nc21 (centres undefined),inactive,–
Cc1ccc(C)c(Oc2c(C(F)(F)F)oc3c(CN4CCN(C)CC4)c(O)ccc3c2=O)c1,inactive,–
COc1ccccc1NC(=O)CCC(=O)OC(C)C(=O)c1ccccc1 (centres undefined),inactive,–
COCCNC(=O)/C(C#N)=C/c1cccc(OCc2ccccc2)c1,inactive,–

SMILES,Potency,"activity, negative = inhibition"
CCc1nnc2c3ccccc3nc(N3CCN(c4ccc(C)cc4C)CC3)n12,inactive,–
O=C(CSc1nc2ccccc2s1)Nc1ccc(C(=O)O)cc1,inactive,–
COCc1[nH][nH]c(=O)c1C=Nc1ccc(F)cc1F,20 µM (active),–
Cc1nn(Cc2ccc(F)cc2)c(C)c1NC(=O)c1cc(CC(C)C)on1,inactive,–
COc1ccc(-n2c(SCC(=O)NCc3cccs3)nnc2-c2ccoc2C)cc1,–,-7.6% [at 12.7 µM]
COc1cccc(C(=O)NCc2ccc3c(c2)CCN3C(=O)c2ccncc2)c1,inactive,–
CCOC(=O)N1CCN(Cc2nc3ccc([N+](=O)[O-])cc3c(=O)n2-c2cccc(OC)c2)CC1,39.8 µM (active),–
COc1ccccc1N1CCN(c2ncnc3onc(-c4cccc(Cl)c4)c23)CC1,inactive,–
CCSc1nc2sc3c(c2c(=O)[nH]1)CC(C)(C)OC3,–,7.55% [at 102 µM]
CC(C)OC(=O)c1c(NC(=O)c2ccco2)sc2c1CCCC2,inactive,–
CN(C)S(=O)(=O)c1cc(NC(=O)CN2C(=O)NC3(CCCc4ccccc43)C2=O)ccc1Cl (centres undefined),inactive,–
Cc1ccnc(NS(=O)(=O)c2ccc(NC(=O)c3ccc(S(=O)(=O)N(C)C)cc3)cc2)n1,inactive,–
COC(=O)c1ccc(OC)c(Cn2c(=O)n(Cc3ccccc3)c(=O)c3c2c2cc(OC)ccc2n3C)c1,inactive,–
CC1=C(C(=O)Nc2ccccc2)C(c2ccc(C)cc2)n2nc(SCc3ccccc3C)nc2N1 (centres undefined),inactive,–
CCCCn1c(SCC(=O)N2CCOCC2)nc2c1c(=O)n(C)c(=O)n2C,inactive,–
Nc1ccc(OCC(O)C[n+]2ccc(CCS(=O)(=O)[O-])cc2)cc1 (centres undefined),39.8 µM (active),–
Cc1cccc(C)c1OCC(=O)NC(Cc1c[nH]c2ccccc12)C(=O)O (centres undefined),inactive,–
Cc1ccccc1NC(=O)CSc1nc2ccc(Nc3nc(N4CCOCC4)nc(N4CCOCC4)n3)cc2s1,–,1.18% [at 102 µM]
CCOc1ccc(S(=O)(=O)Nc2cccc(C(=O)NCC3(N4CCCCC4)CCCCC3)c2)cc1,–,19.1% [at 0.501 µM]
CC(C)(C)c1cc(=O)n2c(nc3ccccc32)[nH]1,–,11.1% [at 102 µM]
CCCCCCSc1ccc([C@@H]2[C@@H]3C(=O)N(CC)C(=O)[C@@H]3[C@]3(C(=O)OC)CCCCN23)cc1OC,–,2.26% [at 2.33 µM]
